The sample as a whole holds a higher share of hits than the screen did.
AMA1-RON2 inh – AMA1-RON2 (P. falciparum) interaction inhibition. AlphaScreen AMA1-biotinylated RON2 peptide binding. Potency, µM (titrated, usually from 58.2 µM), most hits filed as inhibitors. hit rate 0.2% among 360,000. AID 720542; note: nearly all actives have a fitted effect of over 45% in size
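AMA1 (3D7) with his tag at 25 nM final met compounds first, then biotinylated RON2 peptide at 25 nM; detection used donor plus acceptor beads, 10 µg/mL apiece, read by AlphaScreen after 30 min at room temperature.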
Shiga toxin inh – Shiga toxin inhibition; Vero cells, Shiga toxin protein synthesis inhibition reporter; inhibition, % at 38.7 µM; hit rate 9.2% among 290,000; in the data active = inhibition mostly above about 28%, no sharp cut-off; inactive = mostly below about 43%
AmpC inh no detg – inhibitors of E. coli AmpC beta-lactamase without detergent. P00811. AmpC nitrocefin hydrolysis, absorbance 480 nm, 0.0001% Triton. Potency, µM (doses to about 57.1 µM), most hits filed as inhibitors. hit rate 0.52% among 330,000. AID 485341; note: nearly all actives have a fitted effect of over 20% in size
Target sequence (P00811 whole entry, looked up): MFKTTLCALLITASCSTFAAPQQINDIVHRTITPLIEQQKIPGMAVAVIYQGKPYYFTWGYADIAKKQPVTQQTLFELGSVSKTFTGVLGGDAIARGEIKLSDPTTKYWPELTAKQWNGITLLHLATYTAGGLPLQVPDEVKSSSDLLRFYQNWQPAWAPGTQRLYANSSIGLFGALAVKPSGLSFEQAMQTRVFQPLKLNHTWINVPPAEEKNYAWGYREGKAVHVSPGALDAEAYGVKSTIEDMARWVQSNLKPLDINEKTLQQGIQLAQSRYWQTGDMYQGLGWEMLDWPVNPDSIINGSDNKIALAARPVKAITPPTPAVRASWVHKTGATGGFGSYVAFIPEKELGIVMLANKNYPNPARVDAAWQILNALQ
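20 mM phosphate pH 7.0 + 0.01% (detergent screen) or 0.0001% Triton X-100; 5.3 nM AmpC reagent; cpd preinc 15 min RT; nitrocefin (800 uM stock) to start; A480 q20 s × 4 min; Activity was normalised to no-enzyme and no-compound control wells.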
Cycloheximide cs – affects cycloheximide protein synthesis inhibition readout, counter-screen; cell reporter, cycloheximide protein synthesis inhibition counterscreen; max response, %; hit rate 12% among 300,000; AID 2314; in the data active = max response mostly above about 13%, no sharp cut-off; inactive = mostly below about 14%; note: read at 38.3 µM for the half of the compounds with a filed dose
SARS PLP yeast – inhibitors of SARS-CoV papain-like protease in yeast. Potency, µM (highest dose often 32.9 µM), usual class: activators. S. cerevisiae expressing SARS-CoV PLpro, growth rescue. hit rate 0.19% among 330,000; calls by dose curve; note: nearly all actives have a fitted effect of over 55% in size
AmpC inh detg – inhibitors of E. coli AmpC beta-lactamase with detergent | Potency, µM (series often up to 114 µM), most hits filed as inhibitors | P00811 | AmpC hydrolysis of nitrocefin, absorbance 480 nm, 0.01% Triton | AID 485294 | hit rate 0.041% among 370,000; note: nearly all actives have a fitted effect of over 25% in size
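20 mM phosphate pH 7.0 + 0.01% (detergent screen) or 0.0001% Triton X-100; 5.3 nM AmpC reagent; cpd preinc 15 min RT; nitrocefin (800 uM stock) to start; A480 q20 s × 4 min; Activity was normalised to no-enzyme and no-compound control wells.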
Large screens that a line does not name were inactive. Unless noted, calls come from the whole dose curve; as a rule, active = well fitted curve in the direction sought with a large enough effect; inconclusive = small, poorly fitted or top-dose-only effect, or another doubt; inactive = no such curve, though single readings can be large; an effect the other way counts as inactive or inconclusive.

Cc1cccnc1NCc1ccc(O)c2ncccc12	SARS PLP yeast inconclusive
Clc1ccc2[nH]c3c(NCC4CCCO4)ncnc3c2c1 (stereo not given)	Cycloheximide cs 23 (no result: AMA1-RON2 inh)
CC(C)NC(=O)c1ccc(C(C)C)cc1	Cycloheximide cs 18
O=C1/C(=C/c2ccncc2)Oc2cc(OS(=O)(=O)c3ccccc3)ccc21	none
O=S(=O)(Nc1ccc2c(c1)OCCO2)c1ccc(F)c(F)c1	none
COc1ccc(NC(=O)CN2C(=O)CC(c3ccc(C)c(C)c3)=Nc3ccccc32)cc1OC	none (no result: AMA1-RON2 inh, Shiga toxin inh, AmpC inh no detg, Cycloheximide cs, SARS PLP yeast)
COc1ccc(NC(=O)C2=C(C)Nc3nc(SCc4ccccc4)nn3C2c2cc(OC)ccc2OC)cc1 (stereo not given)	none (no result: AMA1-RON2 inh, Shiga toxin inh, AmpC inh no detg, Cycloheximide cs, SARS PLP yeast)
S=C(NCc1ccco1)Nc1cccc(Cl)c1	Shiga toxin inh 32
Cc1ccccc1CNC(=O)c1ccc(Cl)c([N+](=O)[O-])c1	none
Cc1ccc(C2=Nc3ccccc3SC(c3cccc([N+](=O)[O-])c3)C2)cc1 (stereo not given)	Shiga toxin inh 70, Cycloheximide cs 35
C/C(=N\O)c1sc(-c2ccccc2)nc1C	Shiga toxin inh 98, Cycloheximide cs 46
COC(=O)c1ccc(NC(=O)COC(=O)C2CC(=O)N(Cc3ccccc3)C2)cc1 (stereo not given)	none
CCn1c(=O)cc(OCC(=O)NCCc2ccc(OC)c(OC)c2)c2ccccc21	none
COc1ccc(C(=O)NCCNc2nc3ccc(C)cc3cc2C#N)cc1	Shiga toxin inh 34.1, Cycloheximide cs 23.0
COc1cccc(C2CC(C(F)(F)F)n3ncc(C(=O)NCc4ccco4)c3N2)c1 (stereo not given)	none
Cc1[nH]n(-c2cccc(Cl)c2)c(=O)c1C=NC12CN3CN(CN(C3)C1)C2	none
COc1cccc(NC(=O)CN(C)C(=O)c2ccc(-c3ccccc3Cl)o2)c1	Cycloheximide cs 11
COc1ccccc1C/C(N)=N/OC(=O)c1cccs1	Cycloheximide cs 18
O=C(CCc1nc2ccccc2s1)N1CCN(S(=O)(=O)c2cccs2)CC1	AmpC inh detg inconclusive
COc1cccc(/C=N/NC(=O)COc2cccc3cccnc23)c1O	Shiga toxin inh 32
COc1ccc(C)cc1NC(=O)CSc1ccc(-c2ccccn2)nn1	AMA1-RON2 inh 20µM, Cycloheximide cs 11
COc1ccc(CNC(=S)N/N=C(/C)c2ccccc2)cc1	Shiga toxin inh 84, Cycloheximide cs 49
COc1ccc(-c2noc(Cc3cccs3)n2)cc1	Shiga toxin inh 82, Cycloheximide cs 32
O=C(NCc1ccccc1)c1cc(=O)nc2sc(-c3ccccc3)nn12	none
CCN(CC)c1ccc(NC(=O)Nc2ccccc2)cc1	AMA1-RON2 inh inconclusive, Shiga toxin inh 58, Cycloheximide cs 48
N#Cc1cc2cc3c(cc2nc1SCC(=O)N1CCCC1)OCCO3	Shiga toxin inh 51, AmpC inh detg inconclusive
Cn1ncc2c1ncn1nc(CCc3ccccc3)nc21	Shiga toxin inh 68, Cycloheximide cs 52
CCc1ccccc1NC(=O)c1ccc(-c2csc(C)n2)cc1	Shiga toxin inh 53, Cycloheximide cs 27
COC(=O)C[C@H]1C=C[C@@H](NC(=O)Cc2cccnc2)[C@@H](CO)O1	none (no result: Shiga toxin inh, AmpC inh no detg, Cycloheximide cs, SARS PLP yeast, AmpC inh detg)
Cc1ccc(NC(=O)c2ccc3ccccc3n2)cc1S(=O)(=O)N(C)C	Shiga toxin inh 79, Cycloheximide cs 27
C=CCn1c(SCC(=O)NC(N)=O)nnc1-c1cc2c(s1)CCC(CC)C2 (stereo not given)	none
COc1ccc(N2CC(C(=O)OCC(=O)Nc3cc(C)on3)CC2=O)cc1 (stereo not given)	none
N#C/C(=C\Nc1ccccc1SC(F)(F)F)c1nc(-c2ccc(F)cc2)cs1	none
O=C(Cc1n[nH]c(=O)c2ccccc12)NCc1ccccc1	none
Cc1cccn2c(=O)cc(COc3ccc(NC(=O)C(C)Oc4ccccc4)cc3)nc12 (stereo not given)	none (no result: AMA1-RON2 inh, Shiga toxin inh, AmpC inh no detg, Cycloheximide cs, SARS PLP yeast)
Cc1c(/C(O)=C2/C(=O)C(=O)N(Cc3cccnc3)C2c2cccs2)cnn1-c1ccccc1 (stereo not given)	Shiga toxin inh 168, Cycloheximide cs 52, SARS PLP yeast inconclusive
[O-]/C(=C(\C(=S)Nc1cccc2ccccc12)[n+]1ccccc1)c1cccs1	Cycloheximide cs 19.2
